Bead autofluor: counter-screen for toxin protease inhibitors: compound fluorescence; compound autofluorescence counterscreen, microsphere flow cytometry; stronger effect = higher value; fluorescence intensity (concentration not given with the values); actives 3.1% (n = 360,000); AID 624483; in the data active = fluorescence intensity above about 16000; inconclusive = no clear call, values can overlap the other calls
BoNT-F LC inh: blocks Botulinum neurotoxin F light chain protease; actives 0.22% (n = 360,000); inhibition, % at 10 µM; AID 588497; Multiplex microsphere protease cleavage assay, flow cytometry; in the data active = inhibition above about 35%, passing the limit was not always enough; inconclusive = no clear call, values can overlap the other calls
MazEF act: activators of E. coli MazEF toxin-antitoxin RNase. actives 0.32% (n = 350,000). FAM/BHQ RNA-DNA oligo cleavage fluorescence, 5 h. P0AE70. AID 504720. activation, % at 20 µM; in the data active = activation above about 50%
Target sequence (P0AE70 whole entry, looked up): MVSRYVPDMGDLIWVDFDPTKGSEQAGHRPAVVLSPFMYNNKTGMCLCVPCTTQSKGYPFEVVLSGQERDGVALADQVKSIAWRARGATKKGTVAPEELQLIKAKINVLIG
Anthrax LF inh2: blocks Bacillus anthracis lethal factor protease; P15917; multiplex microsphere protease cleavage assay, LF; inhibition, % at 10 µM; actives 0.12% (n = 360,000); AID 588501
BoNT A protease: BoNT A light chain protease inhibition. multiplex microsphere protease substrate cleavage, flow cytometry. actives 0.17% (n = 360,000). inhibition, % at 10 µM
Numbers stand for hits; – = inactive; ? = inconclusive; · = not tested or not shown; + = active, no number. The list is not random: actives were taken first. Their share in the collection is about 3.6%. Cut-off read from the data, not from the text of the source, unless noted: active = inhibition above about 30%; inconclusive = no clear call, values can overlap the other calls; inactive = below that.

SMILES | Bead autofluor | BoNT-F LC inh | MazEF act | Anthrax LF inh2 | BoNT A protease
NS(=O)(=O)c1ccc(NC(=O)c2ccc3c(c2)CCCC3)cc1 | – | – | 72 | – | –
CCOc1ccc(S(=O)(=O)NCc2cccnc2)cc1C | – | – | – | – | –
COc1ccccc1NC(=O)N(C)C[C@@H]1OCc2cnnn2CCCC(=O)N([C@@H](C)CO)C[C@H]1C | – | – | – | – | –
COC(=O)C1CC(O)C(O)C(O)C1 (stereo not given) | – | – | – | – | –
O=C(c1ccco1)c1coc2c1cc(O)c1ccccc12 | – | – | – | – | –
COc1cc(S(=O)(=O)NCc2cccnc2)ccc1F | 21999 | – | – | – | –
CCCCN(c1ccccc1)S(=O)(=O)c1cccc(C(=O)O)c1 | – | – | – | – | –
O=C(c1ccc(S(=O)(=O)N2CCOCC2)cc1)N1CCN(c2ccc(F)cc2)CC1 | – | – | – | – | –
CCC(CC)NC(=O)C1CCN(c2ccc(S(=O)(=O)N3CCOCC3)cc2[N+](=O)[O-])CC1 | ? | ? | – | – | –
Fc1ccccc1OCCCN1CCOCC1 | 17023 | – | – | – | –
CCOC(=O)N1CCN(c2nc(-c3ccco3)cc(C(F)(F)F)n2)CC1 | – | – | – | – | –
CCOC(=O)C1CCCN(CCC(=O)Nc2c(C(=O)OC)[nH]c3cc(OC)ccc23)C1 (stereo not given) | 19014 | – | – | – | ?
COc1ccc(-c2nnnn2C)cc1S(=O)(=O)NCCc1ccccc1 | 19418 | – | – | – | ?
O=C(c1cc([N+](=O)[O-])cc([N+](=O)[O-])c1)N(c1ccccn1)c1ccccn1 | – | – | – | – | –
COc1ccc(CCNS(=O)(=O)c2cccc(C)c2)cc1OC | 20544 | – | – | – | –
C[C@@H]1CN([C@H](C)CO)S(=O)(=O)c2ccc(Br)cc2O[C@H]1CN(C)C(=O)Cc1ccccn1 | – | – | – | – | –
O=C(NCCC1=CCCCC1)c1cnc2n(c1=O)CCS2 | 24855 | – | – | – | –
CN(CC(=O)Nc1ccc(F)cc1)C(=O)COC(=O)CNC(=O)c1sc2ccccc2c1Cl | ? | ? | 70 | – | –
CCC(CC)C(=O)N(C)c1c(C)nc2c(OCCC3CCCCC3)cccn12 | – | – | · | – | –
CC1CC(C)CN(C(=O)C(C)N2CCN(S(=O)(=O)c3ccc(Br)s3)CC2)C1 (stereo not given) | – | – | – | – | –
CCCn1nnnc1NCc1ccc(N2CCCC2)cc1 | 17311 | – | – | – | –
CCn1c(=O)c(C(=O)Nc2ccccc2C)c(O)c2ccccc21 | 22484 | – | – | – | ?
Cc1ccc(-n2c3c(c(=O)[nH]c2=O)C(C(F)(F)F)(C(F)(F)F)NC(=O)N3)cc1 | 16132 | – | – | – | –
O=Cc1ccc(-c2cccc(C(=O)O)c2)o1 | – | – | – | – | –
COCCCn1c(=O)c2sccc2n(Cc2cc(C(=O)OC)ccc2OC)c1=O | – | ? | – | – | –
SMILES | Bead autofluor | BoNT-F LC inh | MazEF act | Anthrax LF inh2 | BoNT A protease
CCN(CC)S(=O)(=O)c1ccc(OCC(=O)NC(=O)Cc2ccccc2)c([N+](=O)[O-])c1 | – | – | – | – | –
COc1ccc(C(=O)Nc2ccccc2C(=O)NCCCn2ccnc2)cc1 | – | – | – | – | –
O=C1c2ccccc2C(=O)N1CCC(=O)N1CCc2ccccc21 | 22459 | – | – | – | –
CC1(C)CC(NC(=O)C23CCC(C)(/C(=N/O)C2)C3(C)C)CC(C)(C)N1 (stereo not given) | 22387 | – | – | – | ?
CC1(C)CC(=NNC(=O)c2n[nH]c3c2CCC3)CC(C)(C)N1 | – | 37.1 | – | – | –
COc1cc(-c2cc(NC=O)c3ncc(-c4cccc(C(=O)N(C)C)c4)n3c2)cc(OC)c1OC | – | – | · | – | –
Oc1ccccc1-c1nc(NCc2ccccc2)c2ccccc2n1 | – | – | 63 | – | –
CSc1ccc(NC(=O)NCCCN2CCC(Cc3ccccc3)CC2)cc1 | – | – | – | – | –
CN1OC[C@@H]2CN(C(=O)CCc3ccccc3)[C@H](c3ccccc3Br)C[C@@H]21 | – | – | · | – | –
Cc1sc2nc(SCC(=O)NCCOCCO)n(C)c(=O)c2c1C | 21931 | – | – | – | –
CCN(CC)c1ccc(CNc2nnnn2C)cc1 | – | – | – | – | –
CC(c1cccs1)N(C(=O)Nc1ccccc1)C1CCCCC1 (stereo not given) | 21824 | – | – | – | –
